Test [1] in a line: qHTS assay to identify small molecule that activate the aryl hydrocarbon receptor (AhR) signaling pathway - cell viability counter screen (AID 743086).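 Also: HepG2 liver cells carrying the AhR DRE luciferase reporter; series mostly up to about 70 µM; nearly all actives have a fitted effect of over 45% in size.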 Put shortly: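 HepG2-AhR-luc (HG2L7.5c1) cells, 4000/well, treated 24 h at 37 C with compound; viability measured as CellTiter-Fluor fluorescence after 30 min in the same wells as the luciferase read.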
A general note: In qHTS, concentration-response curves come from the screen itself.

A short description of test [2]: qHTS assay to identify small molecule antagonists of the peroxisome proliferator-activated receptor gamma (PPARg) signaling pathway - cell viability counter screen (AID 743194). Also: nearly all actives have a fitted effect of over 55% in size. The note with it: Potency: co-treated with 50 nM rosiglitazone unless noted. Put shortly: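 Cytotoxicity counter screen in PPARg-bla HEK293H cells, same wells as reporter assay. Compounds plus 50 nM rosiglitazone (final) for 17 h at 37 C, then viability read by CellTiter-Glo luminescence.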

Test [3] can be described thus: qHTS assay for small molecule agonists of the antioxidant response element (ARE) signaling pathway (AID 743202; active = well fitted activation curve with a large enough effect in the signal ratio in the repeat runs, not every such curve was filed as active; the % refers to the signal ratio; also: potency is read from the fitted curve at half-maximal effect). Put shortly:
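ARE-bla HepG2 cells (beta-lactamase reporter under the antioxidant response element), plated 5 hours, then exposed to compounds 16 hours at 37 C. LiveBLAzer B/G FRET substrate added for 2 hours at room temperature; fluorescence intensity read.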

Test [4] is described as follows: qHTS assay for small molecule agonists of the antioxidant response element (ARE) signaling pathway - cell viability counter screen (AID 743203; calls by dose curve; also: nearly all actives have a fitted effect of over 55% in size; also: potency is read from the fitted curve at half-maximal effect). An outline of the steps:
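Following 16 hrs of compound treatment at 37C, HepG2 cells with an ARE-controlled beta-lactamase gene were lysed with CellTiter-Glo. Luminescence was read after 30 min at room temperature.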

Test [5] in a line: qHTS assay for small molecule activators of the heat shock response signaling pathway - cell viability counter screen (AID 743209). Also: nearly all actives have a fitted effect of over 50% in size. Put shortly:
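Readout: CellTiter-Glo luminescence, 30 min at room temperature. System: HSE-bla HeLa cells, 1500/well, plated overnight. Treatment: compounds in DMSO, 5 h at 37 C.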

A short description of test [6]: qHTS assay for small molecule activators of the heat shock response signaling pathway (AID 743210; active = well fitted activation curve with a large enough effect in the signal ratio in the repeat runs, with a control signal flat, not every such curve was filed as active; the % refers to the signal ratio; also: potency is read from the fitted curve at half-maximal effect; as to activation: series mostly up to about 63 µM). An outline of the steps: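 HSE-bla HeLa cells (beta-lactamase reporter under heat shock response elements), plated overnight, then exposed to compounds 5 h at 37 C; LiveBLAzer B/G FRET substrate added, 2.5 h at room temperature, fluorescence intensity read.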
Test [7] can be described thus: qHTS assay to identify small molecule agonists of the peroxisome proliferator-activated receptor delta (PPARd) signaling pathway - cell viability counter screen (AID 743211). Also: nearly all actives have a fitted effect of over 55% in size. Also: potency is read from the fitted curve at half-maximal effect. An outline of the steps:
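Viability was measured as CellTiter-Glo luminescence (30 min, room temperature) in the same wells as the beta-lactamase readout. GeneBLAzer PPARd UAS-bla HEK293H cells received compound after 5 h plating and were incubated 17 h at 37 C.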

Test [8] can be described thus: qHTS assay to identify small molecule antagonists of the peroxisome proliferator-activated receptor delta (PPARd) signaling pathway - cell viability counter screen (AID 743213). Also: nearly all actives have a fitted effect of over 50% in size. Also: potency is read from the fitted curve at half-maximal effect. Put shortly: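 HEK293H PPARd UAS-bla cells, 5 h pre-incubation, compound + L165041 300 nM final, 17 h 37 C; B/G FRET substrate 2 h RT; then CellTiter-Glo 30 min RT, luminescence.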
Test [9] can be described thus: qHTS assay to identify small molecule agonists of the farnesoid-X-receptor (FXR) signaling pathway - cell viability counter screen (AID 743218). Also: nearly all actives have a fitted effect of over 45% in size. Also: potency is read from the fitted curve at half-maximal effect. Put shortly: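 Parallel cytotoxicity test: compound-treated (16 h, 37 C) HEK 293T FXR-bla reporter cells were lysed with CellTiter-Glo and luminescence recorded.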
A short description of test [10]: qHTS assay to identify small molecule antagonists of the farnesoid-X-receptor (FXR) signaling pathway - cell viability counter screen (AID 743221; active = well fitted cell-killing curve with a large enough effect in the repeat runs, not every such curve was filed as active; also: nearly all actives have a fitted effect of over 50% in size; also: potency is read from the fitted curve at half-maximal effect). Put shortly:
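Cytotoxicity counter screen run in the FXR-bla reporter wells: HEK 293T cells exposed to compound with 50 uM (final) chenodeoxycholic acid for 16 h, 37 C, then viability measured by CellTiter-Glo luminescence after 30 min, room temperature.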

Test [11] addresses Vitamin D3 receptor (Homo sapiens) (UniProt P11473). The test can be described thus: qHTS assay to identify small molecule agonists of the vitamin D receptor (VDR) signaling pathway (AID 743222; calls by dose curve). Put shortly: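 In VDR-bla cells, compound-induced beta-lactamase expression is quantified by FRET substrate fluorescence. Treatment lasts 16 h at 37C; substrate develops 2 h at room temperature.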

The target is the same in test [12]. Briefly: qHTS assay to identify small molecule antagonists of the vitamin D receptor (VDR) signaling pathway (AID 743223; active = well fitted inhibition curve with a large enough effect in the signal ratio in the repeat runs, not every such curve was filed as active; the % refers to the signal ratio). Put shortly:
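Antagonist mode: compound added to VDR-bla cells alongside agonist 1alpha,25-dihydroxyvitamin D3 (3 nM final), incubation 16 h at 37C. Read-out is LiveBLAzer FRET fluorescence, 2 h at room temperature.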

The target of test [13] is Peroxisome proliferator-activated receptor delta (Homo sapiens) (UniProt Q03181). Briefly: qHTS assay to identify small molecule agonists of the peroxisome proliferator-activated receptor delta (PPARd) signaling pathway (AID 743212; calls by dose curve; also: potency is read from the fitted curve at half-maximal effect). Put shortly: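 GeneBLAzer UAS-bla HEK293H cells carrying a PPARδ construct were exposed to compounds at 37 °C. Beta-lactamase activity was read by FRET fluorescence after 2 h at room temperature with LiveBLAzer B/G substrate.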

For test [14] the target is unchanged. The test can be described thus: qHTS assay to identify small molecule antagonists of the peroxisome proliferator-activated receptor delta (PPARd) signaling pathway (AID 743215; active = well fitted inhibition curve with a large enough effect in the signal ratio in the repeat runs, not every such curve was filed as active; the % refers to the signal ratio;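 also: cells stimulated with agonist L165041 at 300 nM final during compound exposure; series mostly up to about 62 µM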). Put shortly: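 HEK293H UAS-bla, PPARd; agonist L165041 300 nM final with cpd in DMSO; 37 C 17 h; FRET substrate, RT 2 h; fluorescence intensity.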
Test [15] is described as follows: qHTS assay to identify aromatase inhibitors - cell viability counter screen (AID 743084).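 Also: cells stimulated with testosterone during compound exposure; nearly all actives have a fitted effect of over 55% in size.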
Test [16] deals with Aryl hydrocarbon receptor (Homo sapiens) (UniProt P35869). The test can be described thus: qHTS assay to identify small molecule that activate the aryl hydrocarbon receptor (AhR) signaling pathway (AID 743085).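 Also: HG2L7.5c1 human HepG2 liver cells with stably integrated DRE-driven firefly reporter; series mostly up to about 70 µM; nearly all actives have a fitted effect of over 15% in size.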 Put shortly:
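Luminescence (ONE-Glo) from a dioxin-responsive-element luciferase reporter in HG2L7.5c1 HepG2 cells after 24 hr compound exposure at 37C; viability measured by CellTiter-Fluor fluorescence beforehand.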

Test [17] has as its target Peroxisome proliferator-activated receptor gamma (Homo sapiens) (UniProt P37231). Briefly: qHTS assay to identify small molecule agonists of the peroxisome proliferator-activated receptor gamma (PPARg) signaling pathway (AID 743094; active = well fitted activation curve with a large enough effect in the signal ratio in the repeat runs, not every such curve was filed as active; the % refers to the signal ratio; also: potency is read from the fitted curve at half-maximal effect). Put shortly: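 Compounds dissolved in DMSO were added to PPARg UAS-bla HEK293H cells for 17 h at 37C, and reporter expression was quantified by fluorescence intensity after 1 h with LiveBLAzer B/G FRET substrate.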

For test [18] the target is unchanged. Briefly: qHTS assay to identify small molecule antagonists of the peroxisome proliferator-activated receptor gamma (PPARg) signaling pathway (AID 743191; calls by dose curve; also: series mostly up to about 63 µM; nearly all actives have a fitted effect of over 30% in size). An outline of the steps: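 GeneBLAzer PPARg UAS-bla HEK293H cells, 5 h post-plating, exposed to compounds 17 h at 37C. LiveBLAzer B/G FRET substrate added for 1 h at room temperature; beta-lactamase reporter read by fluorescence intensity.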

Test [19] addresses Bile acid receptor (Homo sapiens) (UniProt Q96RI1). Briefly: qHTS assay to identify small molecule antagonists of the farnesoid-X-receptor (FXR) signaling pathway (AID 743217; active = well fitted inhibition curve with a large enough effect in the signal ratio in the repeat runs, not every such curve was filed as active; the % refers to the signal ratio). Put shortly:
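GeneBLAzer FXR-UAS-bla HEK 293T, CDCA-stimulated (50 uM final). Compound treatment 16 h, 37 °C. Detection: beta-lactamase cleavage of B/G FRET substrate, fluorescence.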

For test [20] the target is unchanged. The test can be described thus: qHTS assay to identify small molecule agonists of the farnesoid-X-receptor (FXR) signaling pathway (AID 743220; active = well fitted activation curve with a large enough effect in the signal ratio in the repeat runs, not every such curve was filed as active; the % refers to the signal ratio; also: potency is read from the fitted curve at half-maximal effect). Put shortly: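 Beta-lactamase reporter under UAS control in GeneBLAzer FXR HEK 293T cells (5000/well) measured with LiveBLAzer FRET substrate after 2 h at room temperature. Compound exposure lasted 16 h at 37C.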

Values joined by “and” are separate entries in the source; they are usually repeats but may differ in a detail not shown here. Identical values can stand only once. Records with an inconclusive call do not appear. More than one record can exist for a structure, and the calls need not agree. Active and inactive are the calls of the source. Unless noted, calls follow the shape of the dose curve; as a rule, active = well fitted curve in the direction sought with a large enough effect in the repeat runs; inconclusive = weak or mixed curves; inactive = no such curve, though single readings can be large; an effect the other way counts as inactive or inconclusive.

Sequence of Vitamin D3 receptor (Homo sapiens) (P11473 whole entry, looked up): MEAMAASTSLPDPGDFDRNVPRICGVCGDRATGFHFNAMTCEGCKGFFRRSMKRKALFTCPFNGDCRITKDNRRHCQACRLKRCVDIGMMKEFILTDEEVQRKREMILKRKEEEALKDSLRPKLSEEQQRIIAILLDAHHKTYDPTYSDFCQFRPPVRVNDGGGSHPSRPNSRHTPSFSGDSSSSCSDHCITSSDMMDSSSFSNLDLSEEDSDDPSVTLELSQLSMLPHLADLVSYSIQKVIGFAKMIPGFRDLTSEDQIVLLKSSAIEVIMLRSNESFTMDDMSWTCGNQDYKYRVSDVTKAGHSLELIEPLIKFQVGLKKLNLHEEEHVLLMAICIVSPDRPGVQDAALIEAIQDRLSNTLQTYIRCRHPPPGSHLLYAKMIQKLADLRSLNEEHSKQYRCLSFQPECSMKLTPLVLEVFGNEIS
Sequence of Peroxisome proliferator-activated receptor delta (Homo sapiens) (Q03181 whole entry, looked up): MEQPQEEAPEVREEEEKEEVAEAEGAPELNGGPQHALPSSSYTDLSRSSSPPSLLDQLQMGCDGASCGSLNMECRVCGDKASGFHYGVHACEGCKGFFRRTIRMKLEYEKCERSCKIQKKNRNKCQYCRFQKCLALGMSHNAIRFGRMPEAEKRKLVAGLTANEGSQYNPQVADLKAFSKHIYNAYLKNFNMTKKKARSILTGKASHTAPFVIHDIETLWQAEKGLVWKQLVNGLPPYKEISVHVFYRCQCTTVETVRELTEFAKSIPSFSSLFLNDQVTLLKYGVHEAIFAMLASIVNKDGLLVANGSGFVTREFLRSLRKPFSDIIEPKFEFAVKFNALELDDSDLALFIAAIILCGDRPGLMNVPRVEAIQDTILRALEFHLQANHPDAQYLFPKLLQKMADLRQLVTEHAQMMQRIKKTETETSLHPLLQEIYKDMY
Sequence of Peroxisome proliferator-activated receptor gamma (Homo sapiens) (P37231 whole entry, looked up): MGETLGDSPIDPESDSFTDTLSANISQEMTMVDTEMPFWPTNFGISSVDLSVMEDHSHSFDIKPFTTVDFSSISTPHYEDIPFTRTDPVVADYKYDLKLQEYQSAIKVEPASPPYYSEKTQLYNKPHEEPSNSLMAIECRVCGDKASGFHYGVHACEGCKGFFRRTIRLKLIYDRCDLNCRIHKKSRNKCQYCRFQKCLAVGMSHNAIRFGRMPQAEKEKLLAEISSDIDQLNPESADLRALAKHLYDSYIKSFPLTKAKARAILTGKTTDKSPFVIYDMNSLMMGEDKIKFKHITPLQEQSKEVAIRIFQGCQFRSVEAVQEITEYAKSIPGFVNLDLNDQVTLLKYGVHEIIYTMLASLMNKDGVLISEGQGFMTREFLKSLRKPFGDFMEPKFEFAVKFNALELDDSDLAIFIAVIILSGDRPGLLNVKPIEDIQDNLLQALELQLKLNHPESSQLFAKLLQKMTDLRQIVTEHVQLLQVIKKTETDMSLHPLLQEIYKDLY
Sequence of Bile acid receptor (Homo sapiens) (Q96RI1 whole entry, looked up): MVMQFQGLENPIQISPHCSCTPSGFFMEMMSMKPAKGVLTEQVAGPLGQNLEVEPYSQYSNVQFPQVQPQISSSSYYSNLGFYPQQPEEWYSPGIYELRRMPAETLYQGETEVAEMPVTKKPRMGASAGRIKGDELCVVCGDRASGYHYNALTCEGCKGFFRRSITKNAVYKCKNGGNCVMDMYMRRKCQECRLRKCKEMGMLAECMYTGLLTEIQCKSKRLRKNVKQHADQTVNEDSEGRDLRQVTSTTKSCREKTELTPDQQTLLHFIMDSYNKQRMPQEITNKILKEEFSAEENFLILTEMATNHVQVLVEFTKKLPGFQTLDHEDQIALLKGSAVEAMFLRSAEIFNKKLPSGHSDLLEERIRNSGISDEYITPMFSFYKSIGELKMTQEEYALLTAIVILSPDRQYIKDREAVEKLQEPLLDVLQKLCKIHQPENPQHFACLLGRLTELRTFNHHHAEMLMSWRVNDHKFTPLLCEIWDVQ
Sequence of Aryl hydrocarbon receptor (Homo sapiens) (P35869 whole entry, looked up): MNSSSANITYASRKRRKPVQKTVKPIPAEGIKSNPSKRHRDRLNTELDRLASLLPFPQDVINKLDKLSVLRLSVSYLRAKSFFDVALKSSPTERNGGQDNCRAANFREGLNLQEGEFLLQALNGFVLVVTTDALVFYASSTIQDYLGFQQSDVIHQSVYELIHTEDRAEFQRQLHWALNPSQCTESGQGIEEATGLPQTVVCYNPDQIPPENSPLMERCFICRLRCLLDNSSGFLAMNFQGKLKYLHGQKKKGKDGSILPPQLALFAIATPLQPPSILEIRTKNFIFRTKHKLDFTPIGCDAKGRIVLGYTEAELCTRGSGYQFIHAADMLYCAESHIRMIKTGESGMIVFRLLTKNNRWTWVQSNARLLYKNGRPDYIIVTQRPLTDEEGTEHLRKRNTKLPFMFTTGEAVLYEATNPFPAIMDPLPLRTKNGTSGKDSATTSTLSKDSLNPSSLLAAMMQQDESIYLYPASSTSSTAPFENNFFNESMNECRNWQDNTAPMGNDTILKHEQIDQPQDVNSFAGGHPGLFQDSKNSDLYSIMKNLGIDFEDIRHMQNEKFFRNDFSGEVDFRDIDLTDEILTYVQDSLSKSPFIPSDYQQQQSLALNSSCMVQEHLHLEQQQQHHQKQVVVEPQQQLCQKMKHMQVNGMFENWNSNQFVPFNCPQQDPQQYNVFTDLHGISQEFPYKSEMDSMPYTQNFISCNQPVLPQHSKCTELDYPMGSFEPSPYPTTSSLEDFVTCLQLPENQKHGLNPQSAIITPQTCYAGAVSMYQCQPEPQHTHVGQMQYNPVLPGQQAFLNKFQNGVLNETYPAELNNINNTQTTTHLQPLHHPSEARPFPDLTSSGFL

As to `CC/C(C)=N/O`, the Potency result in [1], in [2], in test [3], in [4], in [5] and in test [6] was “inactive” each time. Besides, the Potency entry in test [7], in [8], in test [9], in test [10] and in test [12] was “inactive” in each case. Also, the outcome in test [11] was inactive.
In the case of `COC(=O)/C=C\C(=O)OC`, the Potency entry in test [2], in [4], in [5], in test [7], in [13] and in [14] was “inactive” in each case. Besides, the Potency entry in [9], in test [10] and in test [12] was “inactive” each time. For the same molecule, the molecule was classed as inactive in [11].
As to `CC(=O)OC[C@H]1O[C@@](COC(C)=O)(O[C@H]2O[C@H](COC(C)=O)[C@@H](OC(C)=O)[C@H](OC(C)=O)[C@H]2OC(C)=O)[C@@H](OC(C)=O)[C@@H]1OC(C)=O`, the Potency result in test [15], in test [16], in test [2], in test [3], in test [4] and in test [5] was “inactive” in each case. Besides, the Potency result in test [7], in [13], in [8], in test [14], in test [9] and in [10] was “inactive” each time. The Potency entry in [12] is “inactive”. In addition, in [11], the call was inactive.
Regarding `Cc1ccc(Cl)cc1`, the Potency entry in test [15], in test [16], in test [17], in test [18], in [2] and in test [3] was “inactive” each time. Also, the Potency result in test [4], in [5], in [7], in [13], in [14] and in test [19] was “inactive” each time. Besides, the Potency entry in test [9], in test [20], in [10] and in [12] was “inactive” in each case. Also, the outcome in [11] was inactive.
Turning to `CCCCC(=O)O`, the Potency entry in test [15], in test [16], in test [17], in [18], in test [2] and in test [3] was “inactive” each time. For the same molecule, the Potency entry in test [4], in test [5], in [7], in test [19], in [9] and in [20] was “inactive” each time. The Potency result in test [10] and in test [12] was “inactive” in each case. The molecule was called inactive in [11].
Regarding `Nc1nc(N)c2nc(-c3ccccc3)c(N)nc2n1`, the Potency entry in test [1], in test [2], in test [5], in test [7], in test [9] and in test [10] was “inactive” in each case. Also, the Potency in [17] was 23.9 µM (active); in [3], 31 µM (active) and 30.6 µM (active) and 23.7 µM (active); in [4], 27.6 µM (active) and 17.2 µM (active); in test [6], 37.1 µM (active) and 29.7 µM (active) and 26.6 µM (active); in test [13], 24.5 µM (active) and 23.7 µM (active); in test [20], 49.5 µM (active) and 21.1 µM (active).
As to `CC(=O)CC(=O)N(C)C`, the Potency entry in test [15], in [1], in test [2], in [3], in test [4] and in test [5] was “inactive” in each case. For the same molecule, the Potency result in test [7], in test [13], in test [8], in [14], in test [19] and in [9] was “inactive” in each case. Moreover, the Potency entry in test [20], in test [10] and in test [12] was “inactive” in each case. In test [11], the outcome was inactive.
`COC(=O)OC`: the Potency result in test [15], in test [16], in test [17], in test [18], in test [2] and in [4] was “inactive” throughout. Moreover, the Potency result in test [5], in test [7], in [13], in test [8], in [14] and in test [9] was “inactive” each time. Besides, the Potency result in test [10] was “inactive”. The outcome in [11] was inactive.
With `CC(CN1c2ccccc2Sc2ccccc21)N(C)C` (stereo not drawn), the Potency result in test [15], in [16], in [17], in test [3], in test [5] and in [6] was “inactive” each time. The Potency in test [4] was 68.6 µM (active) and inactive; in test [7] it was 49.5 µM (active) and 21.9 µM (active); in test [8], 49.5 µM (active) and 24.5 µM (active); in [9], 49.5 µM (active) and 27.5 µM (active); in [10] it was 49.5 µM (active).
Take `O=[N+]([O-])c1ccccc1C(F)(F)F`: the Potency entry in [15], in [1], in test [17], in test [18], in test [2] and in [3] was “inactive” throughout. Also, the Potency entry in test [4], in test [5], in test [6], in [7], in test [13] and in test [14] was “inactive” throughout. The Potency entry in test [9], in test [10] and in [12] was “inactive” each time. Besides, the molecule was called inactive in test [11].
For the molecule `Brc1ccc(Oc2ccc(Br)cc2)cc1`, the Potency entry in test [2], in [3], in [4], in test [5], in test [7] and in test [13] was “inactive” in each case. Further, the Potency result in test [8], in test [14], in [9], in test [10] and in [12] was “inactive” in each case. In addition, the outcome in [11] was inactive.
Consider `N[C@@H](Cc1cc(I)c(Oc2ccc(O)c(I)c2)c(I)c1)C(=O)O`, for which the Potency entry in test [15], in test [17], in test [2], in [4], in test [5] and in test [6] was “inactive” in each case. Besides, the Potency result in test [7], in test [13], in [14], in test [9], in [10] and in [12] was “inactive” each time. In addition, the Potency entry in [3] was “inactive and 12.7 µM (active)”. In addition, the outcome in test [11] was inactive.

The record behind these values is PubChem BioAssay (Tox21).
